# Screens as filed in PubChem.
# Compounds with a hit are over-represented: about 7.9% of the library has one in this group of screens.
# HT1080NT lethal: qHTS for induction of synthetic lethality in tumor cells producing 2HG: qHTS for the HT-1080-NT fibrosarcoma cell line; AID 686970, 2013; hit rate 1.6% among 360,000; HT-1080-NT fibrosarcoma viability, CellTiter-Glo ATP luminescence, 48 h; Potency, µM (doses to about 46.1 µM), for inactives: at the highest dose activity, negative = less viability, most hits filed as cytotoxic;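 also: NT is the 2HG producing partner of a matched IDH1 knockdown line; 0% = DMSO-treated cells and -100% = media-only wells without cells; nearly all actives have a fitted effect of over 55% in size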
#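 Toxicity toward the 2HG-producing NT line was scored as %Activity, normalised to DMSO and no-cell wells, from CellTiter-Glo luminescence after 48 hours' treatment.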
# KB-V1 MDR tox: qHTS assay for MDR1-selective chemotherapeutics: Primary screen using the drug-selected MDR subline cells KB-V1; KB-V1 MDR cells viability, CellTiter-Glo, 72 h; Potency, µM (titrated, usually from 46.1 µM), usual class: cytotoxic; hit rate 3.4% among 400,000; AID 1347076, 2019; also: % is scaled to controls: 0 for no effect and ±100 for the full control effect; nearly all actives have a fitted effect of over 60% in size
#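 KB-V1, DMEM (no phenol red) + 10% FBS; cpd pin-transferred, titration series; 72 h, 37 degrees C; CellTiter-Glo, luminescence. Data normalized, curve-fit.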
# MCF10A rerep: A quantitative high throughput screen for small molecules that induce DNA re-replication in MCF 10a normal breast cells | MCF 10A DNA re-replication, Hoechst nuclear intensity, 48 h | Potency, µM (top dose mostly 46.1 µM), inactives show at the top dose activity, positive = re-replication, hits mostly activators | hit rate 2.9% among 350,000 | AID 624296, 2012; also: % of control where 0% means no effect; nearly all actives have a fitted effect of over 50% in size
# KB-3-1 cytotox: qHTS assay for MDR1-selective chemotherapeutics: Primary screen using the parental adenocarcinoma cell KB-3-1. KB-3-1 viability, CellTiter-Glo ATP luminescence, 72 h. Potency, µM (series often up to 46.1 µM), hits mostly cytotoxic. hit rate 1.4% among 400,000; also: % is scaled to controls: 0 for no effect and ±100 for the full control effect; nearly all actives have a fitted effect of over 60% in size
#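 Cells are dispensed, compounds pinned in, plates held at 37 °C for 72 h, then CellTiter-Glo is added and luminescence read after 10 minutes. Cell line: parental KB-3-1 in phenol-red-free DMEM, 10% FBS.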
# SW480 rerep: A quantitative high throughput screen for small molecules that induce DNA re-replication in SW480 colon adenocarcinoma cells | SW480 DNA re-replication, Hoechst DNA content imaging, 48 h | Potency, µM (series often up to 46.1 µM), inactives show top-dose re-replication activation, hits mostly activators | hit rate 1.8% among 340,000 | AID 624297, 2012; also: % of control where 0% means no effect; nearly all actives have a fitted effect of over 55% in size
#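 Treated cells incubate 48 hr (37 C, 5% CO2), are stained 40 min with Hoechst, and nuclear fluorescence is enumerated; a rise in nuclei with high DNA signal marks re-replication.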
# HT1080 IDH1KD tx: qHTS for induction of synthetic lethality in tumor cells producing 2HG: qHTS for the HT-1080-IDH1KD cell line. HT-1080 IDH1 knockdown viability, ATP luminescence, 48 h. AID 686971, 2013. Potency, µM (doses to about 46.1 µM), without a hit: at the top dose activity, negative = toxicity, actives largely listed as cytotoxic. hit rate 2% among 360,000;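 also: 0% = DMSO wells and -100% = cell-free medium wells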
#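 Viability of IDH1-knockdown HT-1080 fibrosarcoma cells was assessed by CellTiter-Glo after 48 h at 37 °C with titrated compound; concentration-effect curves were classified by fit quality and response size.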
# * marks the source's active call; other numbers are inactive results; i = inactive; ? = inconclusive; . = no result shown; [ ] = dose if it differs, or a comment. Calls follow the shape of the dose curve; as a rule, active = well fitted curve in the direction sought with a large enough effect; inconclusive = small, poorly fitted or top-dose-only effect, or another doubt; inactive = no such curve, though single readings can be large; an effect the other way counts as inactive or inconclusive. Potency is read from the fitted curve at half-maximal effect.
SMILES,HT1080NT lethal,KB-V1 MDR tox,MCF10A rerep,KB-3-1 cytotox,SW480 rerep,HT1080 IDH1KD tx
COc1cc(NC(=O)c2ccc(Br)cc2)c(OC)cc1NC(=O)c1ccccc1,-5%,i,?,i,-2%,0%
COc1ccccc1C(=O)NCC(=O)N1CC=C(c2ccccc2)CC1,-9%,16µM*,-2%,?,-6%,0%
Nc1ncnc2c1ncn2[C@@H]1O[C@H](C(=O)N[C@H](CO)Cc2ccc(O)cc2)[C@@H](O)[C@H]1O,20%,i,.,i,.,17%
COc1ccc(-c2cn(Cc3ccc(C(N)=O)cc3)c(CCN)n2)cc1,-3%,i,8%,i,2%,-2%
O=C(CN1C(=O)c2ccccc2C1=O)OCC(=O)N1CCCCC1,-5%,i,-2%,i,0%,0%
CN(C)CCCNC(=O)/C(=C\c1ccc(-c2ccc(Br)cc2)o1)NC(=O)c1ccccc1,?,i,?,?,-126%,23µM*
COc1ccc2sc(N(CCCN(C)C)C(=O)c3ccc(S(=O)(=O)N4CCCc5ccccc54)cc3)nc2c1,-10%,21µM*,?,i,?,-24%
COc1cc(/C=N/Nc2nncn2/N=C/c2ccc(O)c(OC)c2)ccc1O,21µM*,23µM*,-5%,i,0%,15µM*
COc1ccc(S[C@@H](CCN2CC[C@H](C)CCC2=O)c2ccccc2)cc1,-24%,?,18µM*,i,-2%,-9%
COc1ccc(C)cc1NC(=O)N1CCN(c2nnc(C)c3c(C)n(-c4ccccc4)nc23)CC1,.,i,.,i,.,.
CCN1C(=O)S/C(=C/c2ccc(Sc3nc4ccccc4[nH]3)o2)C1=O,-12%,?,?,i,1.5µM*,?
CC(=O)c1cccc(-c2ccnc3c2CC(C(=O)Nc2ccc(Cl)cc2)O3)c1 (configuration not stated),?,?,.,?,.,16µM*
CCOC(=O)Cc1csc(NC(=O)COc2ccc(C)cc2)n1,6%,?,-3%,i,-4%,4%
COc1ccc(-c2cn(-c3ccccc3)c(=S)[nH]2)cc1OC,-19%,i,2%,3.3µM*,-5%,-10%
COc1ccc(C)cc1NC(=O)c1cnc2scc(C)n2c1=O,3%,i,23µM*,i,?,-2%
Cc1cc2oc(=O)cc(C)c2cc1NC(=O)CCl,?,i,29%,?,?,?
COc1ccc(C(=O)C(=NNc2ccccc2)c2ccc(OC)cc2)cc1,9%,i,1%,i,3%,-6%
O=C1c2cnc3nc(SCc4cccc(Cl)c4)nn3c2CC2c3ccccc3CCN12 (configuration not stated),7%,i,2.1µM*,i,2.6µM*,15%
COc1ccc2cc(CCNS(=O)(=O)c3c(C)cc(C)cc3C)c(=O)[nH]c2c1,-1%,i,-4%,i,-10%,-8%
Cc1ccc(NC(=O)C(Cc2c[nH]c3ccccc23)NC(=O)OCC(C)C)cc1 (configuration not stated),.,i,.,i,.,.
Clc1ccc(CSc2nnc(-c3ccccn3)n2Cc2ccco2)c(Cl)c1,6%,10µM*,?,?,15%,6%
CC(C)CCNC(=O)CN1C(=O)c2cccnc2Sc2ccccc21,.,i,.,i,.,.
O=C(CSc1ccccn1)Nc1ccc2c(c1)CCC2,6%,i,?,i,-19%,3%
Cc1c(Cc2ccccc2)sc(/N=C/c2ccc3ccccc3c2)c1C(N)=O,2.9µM*,0.92µM*,2.9µM*,?,1.2µM*,2.9µM*
CN(C)c1ccc(/C=C2\C(=O)/C(=C/c3ccc(N(C)C)cc3)c3ccccc32)cc1,.,i,.,i,.,.
SMILES,HT1080NT lethal,KB-V1 MDR tox,MCF10A rerep,KB-3-1 cytotox,SW480 rerep,HT1080 IDH1KD tx
COc1ccccc1C1CC(c2ccc(Br)cc2)=NN1C(=O)c1cccnc1 (configuration not stated),?,?,?,?,?,15µM*
O=C(Nc1ccc2c(c1)OCO2)c1cc(C2CCCN(C(=O)C3CCCCC3)C2)on1 (configuration not stated),-26%,i,.,i,.,?
Cc1cc(C(=O)N/N=C/c2ccc3c(c2)OCO3)c(C)o1,-25%,?,-49%,i,-49%,?
CC[C@@H]1C(c2ccc(F)cc2)=NN(c2ccc(Br)cc2)[C@H]1C(=O)N1CCOC1=O,-16%,i,16µM*,i,0.58µM*,-23%
CN1C(C)(C)CC(=NO)CC1(C)C,6%,i,1%,i,-7%,14%
COC(=O)c1cc2c(ccn2-c2ccc(F)cc2)n1CC(C)C,16%,i,23µM*,i,?,7%
COCCN(C(=O)COC(=O)c1c(C)nn(-c2ccccc2)c1C)c1c(N)n(Cc2ccccc2)c(=O)[nH]c1=O,2%,i,.,i,.,-1%
CCOC(=O)Cc1csc(NC(=O)c2ccc(Cl)s2)n1,-4%,i,3%,?,-41%,-17%
NS(=O)(=O)c1ccc(CCNC(=O)CCNS(=O)(=O)c2ccccc2C(F)(F)F)cc1,2%,i,-1%,i,-3%,12%
Cc1ccc2nc(C(C)(C)C)c(Cc3cccc(Cl)c3)n2c1,16µM*,i,.,i,.,?
Cc1ccc2cc(C#N)c(N3CCCN(C(=S)NCCCN(C)C)CC3)nc2c1,21µM*,i,3.7µM*,?,23µM*,21µM*
COc1ccc(CCNc2ncnc3c2c(C)c(C)n3CCO)cc1OC,6%,i,-1%,i,?,1%
Cc1cc(-c2csc(N)n2)c(C)n1CCc1ccccc1,1%,i,20%,i,-3%,6%
CCOC(=O)c1c(NC(=O)COc2ccc(CC)cc2)sc2c1CCCC2,.,i,.,i,.,.
CCOc1ccc(C(=O)N2CCN(CC(=O)N3CCCC3)CC2)cc1OCC,-2%,i,7%,i,-18%,-2%
